A short description of assay [1]: TOX21_p53_BLA_p2_viability: Viability Assessment in the Tox21 HCT-116 p53 Agonism Beta-lactamase Assay, Phase 2 (AID 2283591).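 Also: actives lower the ATP signal meaning cytotoxicity.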 An outline of the steps: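 HCT116 p53-bla cells, 4000/well, dosed after 5 h plating (217-fold dilution of DMSO stocks) and incubated 16 h at 37C. Viability taken as cellular ATP by CellTiter-Glo luminescence after 30 min RT; signal loss marks cytotoxicity.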

The target of assay [2] is Cellular tumor antigen p53 (Homo sapiens) (UniProt P04637). In words: TOX21_p53_BLA_p2_ratio: Tox21 HCT-116 p53 Agonism Beta-lactamase Assay, Ratio, Phase 2 (AID 2283592). The method in brief:
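First, HCT116 reporter cells settle for 5 h at 37C. Next, DMSO compound solutions are pinned in (217-fold dilution) and left 16 h. Finally, CCF4-AM substrate is loaded 2 h at room temperature and the 460/530 nm ratio read.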

Assay [3] has the same target. In words: TOX21_p53_BLA_p5_ratio: Tox21 HCT-116 p53 Agonism Beta-lactamase Assay, Ratio, Phase 5 (AID 2283599). The method in brief: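 HCT-116 p53-bla cells (4000/well) plated 5 h, dosed with compound (217-fold DMSO dilution) for 16 h at 37 C; CCF4-AM substrate 2 h at room temperature. Activity is the 460/530 nm emission ratio (405 nm excitation), fitted in gain-of-signal direction versus DMSO.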

Assay [4] can be described thus: TOX21_p53_BLA_p5_viability: Viability Assessment in the Tox21 HCT-116 p53 Agonism Beta-lactamase Assay, Phase 5 (AID 2283600). The method in brief:
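Decreased CellTiter-Glo luminescence denotes lost viability. Exposure: 16 h at 37C, 5% CO2, with compounds from DMSO stocks diluted 217-fold in wells of 4000 cells.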

Assay [5] concerns the target Cellular tumor antigen p53 (Homo sapiens) (UniProt P04637). Nature of the assay: TOX21_p53_BLA_p4_ratio: Tox21 HCT-116 p53 Agonism Beta-lactamase Assay, Ratio, Phase 4 (AID 2283601). An outline of the steps: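 HCT-116 p53 beta-lactamase reporter cells (4000/well) preincubated 5 h, then compound (217-fold dilution of DMSO stock) for 16 h at 37C. CCF4-AM substrate added 2 h at room temperature; 460/530 nm emission ratio fitted upward versus DMSO.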

The nature of assay [6]: TOX21_p53_BLA_p3_viability: Viability Assessment in the Tox21 HCT-116 p53 Agonism Beta-lactamase Assay, Phase 3 (AID 2283593).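 Also: cells exposed to compound for 16 h before reading.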 The method in brief: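 HCT116 cells, 4000/well, dosed 5 h after plating by pin transfer (217-fold dilution from DMSO stock) and incubated 16 h at 37C, 5% CO2. Viability read as ATP luminescence with CellTiter-Glo after 30 min at room temperature.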

The target in assay [7] is Cellular tumor antigen p53 (Homo sapiens) (UniProt P04637). Nature of the assay: TOX21_p53_BLA_p3_ratio: Tox21 HCT-116 p53 Agonism Beta-lactamase Assay, Ratio, Phase 3 (AID 2283596). An outline of the steps:
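Cells were seeded at 4000/well, rested 5 h at 37C, then dosed with DMSO compound solutions (217-fold dilution) for 16 h. CCF4-AM substrate was loaded for 2 h at room temperature, and the 460/530 nm emission ratio was fitted for gain of signal versus DMSO.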

Assay [8] in a line: TOX21_p53_BLA_p4_viability: Viability Assessment in the Tox21 HCT-116 p53 Agonism Beta-lactamase Assay, Phase 4 (AID 2283597).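 Also: hits lower the luminescence signal meaning cytotoxicity.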 An outline of the steps: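 4000 HCT116 cells per well; 5 h attachment; compounds from DMSO, 217-fold dilution; 16 h at 37C. Then CCF4-AM, 2 h RT, followed by CellTiter-Glo, 30 min RT, luminescence. Decrease = cytotoxicity.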

Inconclusive results are not listed. Activity calls are given as the source filed them. The calls were made as follows: active = hit-call score of the fitted dose curve at least 0.9, where 1 is the maximum; inconclusive = response in the unintended direction; inactive = score below 0.9.

Sequence of Cellular tumor antigen p53 (Homo sapiens) (P04637 whole entry, looked up): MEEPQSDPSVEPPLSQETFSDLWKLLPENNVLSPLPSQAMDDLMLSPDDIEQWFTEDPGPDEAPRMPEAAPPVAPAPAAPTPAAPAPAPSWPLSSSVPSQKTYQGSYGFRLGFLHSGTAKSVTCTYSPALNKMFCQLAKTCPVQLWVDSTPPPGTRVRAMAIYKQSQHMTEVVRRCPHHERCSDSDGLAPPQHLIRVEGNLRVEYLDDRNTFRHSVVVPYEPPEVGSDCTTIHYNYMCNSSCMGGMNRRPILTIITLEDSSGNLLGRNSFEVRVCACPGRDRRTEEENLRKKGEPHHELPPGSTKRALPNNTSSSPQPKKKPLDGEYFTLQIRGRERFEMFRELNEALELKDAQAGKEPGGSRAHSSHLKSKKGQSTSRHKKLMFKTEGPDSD

With `N#CCc1ccccc1[N+](=O)[O-]`, the result in assay [1], in assay [2], in assay [3], in assay [4] and in assay [5] was inactive.
For `CCCCCCCCCCCCCCCCOCCOCCOCCOCCOCCOCCOCCOCCOCCOCCOCCOCCOCCOCCOCCOCCOCCOCCOCCOCCO`, the half-maximal activity concentration (AC50) (commonly the concentration at which the activity in the assay is half-maximal) is 30.1 µM (active) in assay [1]; 6.03 µM (active) in assay [6]; 11.7 µM (active) in assay [7]; 34.5 µM (active) in assay [8]; 41.4 µM (active) in assay [3]; 33.3 µM (active) in assay [4].
Take `O=c1[nH]cnc2nc[nH]c12`: the compound was called inactive in assay [1], in assay [2], in assay [3] and in assay [5].
Take `Cc1cc(C(=O)NCCc2ccc(S(=O)(=O)NC(=O)NN3CCCCCC3)cc2)no1`: the compound was called inactive in assay [1], in assay [2] and in assay [5].
`CN(C)CCc1c[nH]c2ccc(Cn3cncn3)cc12`: the compound was classed as inactive in assay [1], in assay [2] and in assay [5].
With `CCCCCCCN`, the call in assay [1], in assay [2] and in assay [5] was inactive.
Regarding `C[N+](C)(C)CCCCCCCCCC[N+](C)(C)C`, the call in assay [1], in assay [2], in assay [4] and in assay [5] was inactive.
As for `Cc1cccc(C)c1NC(=O)c1cc(S(N)(=O)=O)c(Cl)cc1O`, the call in assay [1] and in assay [6] was inactive.
Consider `CCCCCCC`, for which the compound was called inactive in assay [1], in assay [6], in assay [7], in assay [8] and in assay [3].
Consider `N=C(N)N`, for which the call in assay [1], in assay [2], in assay [4] and in assay [5] was inactive.
As for `CC1COc2ccccc2N1` (stereo unspecified), the result in assay [1], in assay [6], in assay [7] and in assay [8] was inactive.
On to `CCCCCCCN(CC)CCCC(O)c1ccc(NS(C)(=O)=O)cc1` (stereo unspecified), for which the result in assay [1], in assay [6], in assay [7] and in assay [8] was inactive.
For `CC(C)C(=O)OC(=O)C(C)C`, the call in assay [1], in assay [6], in assay [7], in assay [8] and in assay [3] was inactive.
On to `CNC(=O)C[C@@H](N)C(=O)N[C@@H](C(=O)N[C@@H]1C(=O)N2[C@@H]1SC(C)(C)[C@@H]2C(=O)O)c1ccc(O)cc1`, for which the call in assay [1], in assay [2], in assay [4] and in assay [5] was inactive.
Consider `NO`, for which the compound was classed as inactive in assay [1], in assay [2] and in assay [5].
On to `CCN(CC)CCNC(=O)c1cc(Br)c(N)cc1OC`, for which the call in assay [1], in assay [2], in assay [4] and in assay [5] was inactive.
As for `CCC(C)(C)OC(=O)N[C@@H](Cc1c[nH]c2ccccc12)C(=O)N[C@@H](CCSC)C(=O)N[C@@H](CC(=O)O)C(=O)N[C@@H](Cc1ccccc1)C(N)=O`, the result in assay [1], in assay [2], in assay [4] and in assay [5] was inactive.
Regarding `CC(C)N=c1cc2n(-c3ccc(Cl)cc3)c3ccccc3nc-2cc1Nc1ccc(Cl)cc1`, the compound was called inactive in assay [1], in assay [6], in assay [7], in assay [8], in assay [3] and in assay [4].
Turning to `CN(Cc1cc(Br)cc(Br)c1N)C1CCCCC1`, the outcome in assay [1], in assay [7], in assay [8], in assay [3], in assay [4] and in assay [5] was inactive. In addition, the AC50 in assay [6] is 39.5 µM (active).
`CCN(O)CC`: the compound was called inactive in assay [1], in assay [6], in assay [7], in assay [8], in assay [3] and in assay [4]. Moreover, the outcome in assay [5] was inactive.
For the compound `CC(=O)O[C@H]1C[C@@H]2CC[C@@H]3[C@H](CC[C@@]4(C)[C@H]3C[C@H]([N+]3(C)CCCCC3)[C@@H]4OC(C)=O)[C@@]2(C)C[C@@H]1[N+]1(C)CCCCC1`, the compound was classed as inactive in assay [1], in assay [6], in assay [7], in assay [8], in assay [3] and in assay [4]. Moreover, the result in assay [5] was inactive.
Consider `CCN(CC)CCOc1ccc(C(O)(Cc2ccc(Cl)cc2)c2ccc(C)cc2)cc1` (stereo unspecified), for which the AC50 in assay [1] is 35.9 µM (active); in assay [6], 23 µM (active); in assay [8] it was 30.7 µM (active); in assay [5] it was 43 µM (active). Besides, the result in assay [7], in assay [3] and in assay [4] was inactive.
Regarding `C=C1CC2C3CCC4=CC(=O)C=C[C@]4(C)[C@@]3(F)[C@@H](O)C[C@]2(C)[C@@]1(O)C(=O)COC(C)=O` (stereo partly specified), the call in assay [1], in assay [6], in assay [7], in assay [8], in assay [3] and in assay [4] was inactive. Moreover, in assay [5], the result was inactive.
Regarding `CC(C)[N+](C)(C)CC(O)COc1cccc2ccccc12` (stereo unspecified), the compound was called inactive in assay [1], in assay [6], in assay [7], in assay [8], in assay [3] and in assay [4]. Also, the outcome in assay [5] was inactive.
For `O=C(/C=C/c1cccc(F)c1)NC1CC1`, the call in assay [1], in assay [6], in assay [7], in assay [8], in assay [3] and in assay [4] was inactive. Besides, the outcome in assay [5] was inactive.
On to `C=CC1=C(C(=O)O)N2C(=O)[C@@H](NC(=O)/C(=N\O)c3csc(N)n3)[C@H]2SC1` (stereo in doubt), for which the compound was classed as inactive in assay [1], in assay [6], in assay [7], in assay [8], in assay [3] and in assay [4].
Take `O=C(O)CONC(=O)c1ccccc1`: the outcome in assay [1], in assay [6], in assay [7], in assay [8], in assay [3] and in assay [4] was inactive. In addition, in assay [5], the outcome was inactive.
As for `Cc1ccc(NC(=O)N(C)C)cc1NC(=O)N(C)C`, the compound was called inactive in assay [1], in assay [6], in assay [7], in assay [8], in assay [3] and in assay [4].
As to `OCC(S)CS` (stereo unspecified), the compound was classed as inactive in assay [1], in assay [8], in assay [3], in assay [4] and in assay [5]. Further, the AC50 in assay [6] was 29.5 µM (active); in assay [7], 35.7 µM (active).
In the case of `CC1CCCNC1` (stereo unspecified), the compound was called inactive in assay [1], in assay [6], in assay [7], in assay [8], in assay [3] and in assay [4]. For the same compound, the outcome in assay [5] was inactive.
Consider `CNCc1ccccc1`, for which the result in assay [1], in assay [6], in assay [7], in assay [8], in assay [3] and in assay [4] was inactive. The result in assay [5] was inactive.
Turning to `Cc1ccc(S(=O)(=O)NC(=O)NC2CCCCCCC2)cc1`, the compound was called inactive in assay [1], in assay [6], in assay [7], in assay [8], in assay [3] and in assay [4]. In addition, the result in assay [5] was inactive.
As for `CCOC(=O)Nc1ccc(NCc2ccc(F)cc2)nc1N`, the call in assay [1], in assay [6], in assay [7], in assay [8], in assay [3] and in assay [4] was inactive. The result in assay [5] was inactive.

These data come from PubChem BioAssay (EPA / NIEHS).
